Our source for the Potency and outcome values is PubChem BioAssay (NCATS).

Inconclusive results are not listed. Where a call stands in place of a potency, no number is given. Activity calls are given as the source filed them. Unless noted, calls follow the shape of the full dose curve.

Tumor susceptibility gene 101 protein (Homo sapiens), sequence (Q99816 whole entry, looked up, the tested form may be a part): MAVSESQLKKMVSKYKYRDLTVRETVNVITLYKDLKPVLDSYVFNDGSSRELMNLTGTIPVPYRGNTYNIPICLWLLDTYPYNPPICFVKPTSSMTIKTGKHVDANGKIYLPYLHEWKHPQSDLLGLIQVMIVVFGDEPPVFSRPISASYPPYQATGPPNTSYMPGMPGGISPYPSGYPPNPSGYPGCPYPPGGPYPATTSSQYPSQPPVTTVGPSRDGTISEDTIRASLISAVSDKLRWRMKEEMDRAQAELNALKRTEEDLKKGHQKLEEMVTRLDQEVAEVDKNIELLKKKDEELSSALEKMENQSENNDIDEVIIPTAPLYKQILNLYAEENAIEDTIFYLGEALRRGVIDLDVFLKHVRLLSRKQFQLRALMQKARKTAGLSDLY

For one test, the target named is DNA polymerase III PolC-type (Bacillus subtilis (strain 168)) (UniProt P13267). In words: qHTS Validation Assay for the Inhibitors of DNA Replication in Gram-Positive Bacteria (AID 485295; active = well fitted inhibition curve with a large enough effect; also: potency is read from the fitted curve at half-maximal effect). To be noted: Gram-positive bacterial DNA replication assay; series mostly up to 57.1 µM. The method, boiled down: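 Inhibition of DNA synthesis by the reconstituted PolC holoenzyme, monitored through PicoGreen staining of dsDNA formed from ssM13Gori, dNTPs and NTPs, with compound preincubation and room-temperature reaction.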
DNA polymerase III PolC-type (Bacillus subtilis (strain 168)), sequence (P13267 whole entry, looked up): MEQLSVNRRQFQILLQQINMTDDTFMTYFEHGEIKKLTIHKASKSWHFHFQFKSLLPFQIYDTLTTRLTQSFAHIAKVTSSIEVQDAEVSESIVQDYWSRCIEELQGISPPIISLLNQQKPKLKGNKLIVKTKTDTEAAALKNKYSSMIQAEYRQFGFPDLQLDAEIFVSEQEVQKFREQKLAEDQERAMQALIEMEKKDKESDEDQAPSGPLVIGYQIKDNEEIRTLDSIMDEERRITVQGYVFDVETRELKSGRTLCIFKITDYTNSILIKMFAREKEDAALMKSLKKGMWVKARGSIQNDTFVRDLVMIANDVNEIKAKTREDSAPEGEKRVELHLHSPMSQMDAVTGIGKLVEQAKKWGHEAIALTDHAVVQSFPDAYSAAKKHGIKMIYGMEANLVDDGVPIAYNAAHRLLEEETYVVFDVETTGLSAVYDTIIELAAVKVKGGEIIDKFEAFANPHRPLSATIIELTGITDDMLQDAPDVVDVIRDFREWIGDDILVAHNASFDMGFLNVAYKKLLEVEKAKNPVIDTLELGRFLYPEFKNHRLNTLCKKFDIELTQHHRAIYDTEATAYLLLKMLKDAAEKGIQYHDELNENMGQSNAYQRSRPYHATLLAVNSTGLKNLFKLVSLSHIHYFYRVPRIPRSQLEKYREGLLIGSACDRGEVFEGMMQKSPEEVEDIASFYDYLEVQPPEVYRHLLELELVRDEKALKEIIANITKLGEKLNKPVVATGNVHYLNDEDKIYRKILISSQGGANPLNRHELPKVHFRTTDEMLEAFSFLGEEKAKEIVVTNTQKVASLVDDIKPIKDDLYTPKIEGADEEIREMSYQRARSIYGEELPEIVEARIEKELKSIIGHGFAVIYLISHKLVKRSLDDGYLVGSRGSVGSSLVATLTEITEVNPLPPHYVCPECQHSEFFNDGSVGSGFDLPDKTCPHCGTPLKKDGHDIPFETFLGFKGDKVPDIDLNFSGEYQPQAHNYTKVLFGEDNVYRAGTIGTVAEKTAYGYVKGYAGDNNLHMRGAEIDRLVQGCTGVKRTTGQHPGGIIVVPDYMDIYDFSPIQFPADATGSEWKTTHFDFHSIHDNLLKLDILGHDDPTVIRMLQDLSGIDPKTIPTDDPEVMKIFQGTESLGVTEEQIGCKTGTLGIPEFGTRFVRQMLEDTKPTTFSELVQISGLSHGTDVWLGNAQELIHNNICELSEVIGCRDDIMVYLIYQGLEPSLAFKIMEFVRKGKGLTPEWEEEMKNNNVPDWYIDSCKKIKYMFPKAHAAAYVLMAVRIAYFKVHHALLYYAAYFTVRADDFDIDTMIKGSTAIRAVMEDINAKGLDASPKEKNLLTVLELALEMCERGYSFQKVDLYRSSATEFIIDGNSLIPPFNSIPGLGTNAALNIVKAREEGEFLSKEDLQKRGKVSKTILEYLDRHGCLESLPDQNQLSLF
(Quantitative high-throughput screening tests each substance at several concentrations.)
With `O=C(Nc1ccccc1)c1cc([N+](=O)[O-])ccc1Cl`, the Potency result was “inactive”.

For `O=C(Nc1cccc(C(=O)Nc2ccc(S(=O)(=O)O)c3cc(S(=O)(=O)O)cc(S(=O)(=O)O)c23)c1)Nc1cccc(C(=O)Nc2ccc(S(=O)(=O)O)c3cc(S(=O)(=O)O)cc(S(=O)(=O)O)c23)c1`, the Potency was 11.9 µM (active).

`CN1CCc2ccccc2Cc2[nH]c3ccccc3c2CC1`: the Potency result was “inactive”.

`Cc1cc(NC(=O)Nc2ccc3c(ccn3C)c2)sn1`: the Potency result is “inactive”.

On to `O=C1C(SCCO)=C(SCCO)C(=O)c2ccccc21`, for which the Potency entry is “inactive”.

Consider `CCCCCC(O)c1cccc(OCc2ccc3ccccc3n2)c1` (stereo not drawn), for which the Potency entry was “inactive”.

On to `Oc1ccc(C2CNCc3sccc32)cc1O` (stereo not drawn), for which the Potency result is “inactive”.

On to `COc1ccccc1N1CCN(CCCCNS(=O)(=O)c2cccc3c(N(C)C)cccc23)CC1`, for which the Potency result is “inactive”.

Consider `O=c1[nH]c2cc(C(F)(F)F)ccc2n1-c1cc(C(F)(F)F)ccc1O`, for which the Potency entry is “inactive”.

Take `CCCN(CC1CC1)c1nc(C)nc(Nc2c(Cl)cc(Cl)cc2Cl)c1Cl`: the Potency result was “inactive”.

For `CCCCCCCC/C=C\CCCCCCCC(=O)NCCO`, the Potency entry is “inactive”.

`Ic1ccc(N2CCN(Cc3c[nH]c4ncccc34)CC2)cc1`: the Potency entry is “inactive”.

On to `C#CCN1C(C)=C(C(=O)OC)C(c2cccc([N+](=O)[O-])c2)C(C(=O)OCC)=C1C` (stereo not drawn), for which the Potency entry is “inactive”.

Take `Oc1cc(O)cc(/C=C/c2ccc(O)c(O)c2)c1`: the Potency result was “inactive”.

Turning to `Fc1ccc(C(OCCCc2cnc[nH]2)c2ccc(F)cc2)cc1`, the Potency result is “inactive”.

Take `CC12C(=O)OC(=O)C1(C)C1CCC2O1` (stereo not drawn): the Potency result is “inactive”.

On to `N[C@@H](CC(=O)O)C(=O)O`, for which the Potency entry was “inactive”.

`CC(C)Cc1ccc([C@H](C)C(=O)O)cc1`: the Potency entry was “inactive”.

Regarding `CN=c1nc(-c2ccccc2)n(-c2ccccc2)s1`, the Potency is 26.7 µM (active).

For `CN(C)C(N)=NCCC[C@H](N)C(=O)O`, the Potency result is “inactive”.

With `NCCCCCCCCCCN`, the Potency result was “inactive”.

The target of the next test is Tumor susceptibility gene 101 protein (Homo sapiens) (UniProt Q99816). In words: qHTS Validation Assay for Iinhibitors of HIV-1 Budding by Blocking the Interaction of PTAP/TSG101 (AID 485342). To be noted: TSG101-PTAP binding, fluorescence polarization, 4-point titration; series mostly up to 115 µM. In outline:
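Compound wells held the Tsg101 binding domain (10 uM) and a FITC-conjugated PTAP peptide (50 nM) in buffer at pH 7.5 containing 0.15 M NaCl and 0.01% Tween 20; polarization was recorded after 20 min, r.t.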
In the case of `O=C(Nc1ccccc1)c1cc([N+](=O)[O-])ccc1Cl`, the call was inactive.

As for `CC(C)(C=O)Cc1cc(C(C)(C)C)c(O)c(C(C)(C)C)c1`, the outcome was inactive.

Regarding `CCCCCCCCCCCCCCCCCC(=O)OC(CC(=O)O)C[N+](C)(C)C` (stereo not drawn), the outcome was inactive.

In the case of `NC[C@@H]1O[C@H](C23CC4CC(CC(C4)C2)C3)Cc2c1ccc(O)c2O`, the compound was called inactive.

In the case of `O=C(Nc1cccc(C(=O)Nc2ccc(S(=O)(=O)O)c3cc(S(=O)(=O)O)cc(S(=O)(=O)O)c23)c1)Nc1cccc(C(=O)Nc2ccc(S(=O)(=O)O)c3cc(S(=O)(=O)O)cc(S(=O)(=O)O)c23)c1`, the result was inactive.

With `CN1CCc2ccccc2Cc2[nH]c3ccccc3c2CC1`, the compound was called inactive.

Regarding `Cc1ccccc1CNc1ncnc2c1ncn2C1OC(CO)C(O)C1O` (stereo not drawn), the call was inactive.

As to `Cc1cc(NC(=O)Nc2ccc3c(ccn3C)c2)sn1`, the result was inactive.

Regarding `O=C(O)[C@@H]1C[C@H](C(=O)O)N1`, the call was inactive.

`O=C1C(SCCO)=C(SCCO)C(=O)c2ccccc21`: the outcome was inactive.

Consider `CCCCCC(O)c1cccc(OCc2ccc3ccccc3n2)c1` (stereo not drawn), for which the compound was classed as inactive.

Regarding `Oc1ccc(C2CNCc3sccc32)cc1O` (stereo not drawn), the compound was called inactive.

Regarding `COc1ccccc1N1CCN(CCCCNS(=O)(=O)c2cccc3c(N(C)C)cccc23)CC1`, the result was inactive.

On to `O=c1[nH]c2cc(C(F)(F)F)ccc2n1-c1cc(C(F)(F)F)ccc1O`, for which the outcome was inactive.

As for `CCCN(CC1CC1)c1nc(C)nc(Nc2c(Cl)cc(Cl)cc2Cl)c1Cl`, the compound was classed as inactive.

For the compound `CCCCCCCC/C=C\CCCCCCCC(=O)NCCO`, the result was inactive.

With `Ic1ccc(N2CCN(Cc3c[nH]c4ncccc34)CC2)cc1`, the compound was classed as inactive.

As for `C#CCN1C(C)=C(C(=O)OC)C(c2cccc([N+](=O)[O-])c2)C(C(=O)OCC)=C1C` (stereo not drawn), the compound was called inactive.

Turning to `Oc1cc(O)cc(/C=C/c2ccc(O)c(O)c2)c1`, the call was inactive.

On to `Fc1ccc(C(OCCCc2cnc[nH]2)c2ccc(F)cc2)cc1`, for which the compound was classed as inactive.

For `CC12C(=O)OC(=O)C1(C)C1CCC2O1` (stereo not drawn), the compound was called inactive.

Turning to `N[C@@H](CC(=O)O)C(=O)O`, the compound was classed as inactive.

Take `CC(C)Cc1ccc([C@H](C)C(=O)O)cc1`: the compound was classed as inactive.

On to `CN=c1nc(-c2ccccc2)n(-c2ccccc2)s1`, for which the compound was classed as inactive.

Regarding `CN(C)C(N)=NCCC[C@H](N)C(=O)O`, the outcome was inactive.

Take `O=c1[nH]c2cc(Cl)c(Cl)cc2[nH]c1=O`: the compound was classed as inactive.

Take `CCN1/C(=C/C(C)=O)Sc2ccc(OC)cc21`: the call was inactive.

In the case of `O=C1NC(O)=NC1(c1ccccc1)c1ccccc1`, the outcome was inactive.

As for `O=C(O)CCCC[C@@H]1CCSS1`, the result was inactive.

For the compound `COc1ccccc1CNCCCCCCNCCCCCCCCNCCCCCCNCc1ccccc1OC`, the compound was classed as inactive.

`NCCCCCCCCCCN`: the outcome was inactive.

Test system in another test: not listed separately
In words: qHTS Validation Assay to Find Inhibitors of Chronic Active B-Cell Receptor Signaling (AID 485345; active = well fitted curve in the direction sought with a large enough effect in the main read-out, with a control signal flat, not every such curve was filed as active). As to conditions: ABC-DLBCL cells, chronic BCR signaling reporter, CBG luciferase; series mostly up to 46.1 µM. The method, boiled down: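 Read-out: ratio of filter-corrected green (IkappaBalpha fusion) to red (native) luciferase signal in doxycycline-induced TMD8 cells after 4 h at 37C. Titration spanned 46 uM–3 nM; Data were normalised to basal cells and 10 uM MG-132 wells.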
With `O=C(Nc1cccc(C(=O)Nc2ccc(S(=O)(=O)O)c3cc(S(=O)(=O)O)cc(S(=O)(=O)O)c23)c1)Nc1cccc(C(=O)Nc2ccc(S(=O)(=O)O)c3cc(S(=O)(=O)O)cc(S(=O)(=O)O)c23)c1`, the compound was called inactive.

Take `CN1CCc2ccccc2Cc2[nH]c3ccccc3c2CC1`: the compound was classed as inactive.

`O=C(O)[C@@H]1C[C@H](C(=O)O)N1`: the result was inactive.

For the compound `Oc1ccc(C2CNCc3sccc32)cc1O` (stereo not drawn), the result was inactive.

As to `CCCN(CC1CC1)c1nc(C)nc(Nc2c(Cl)cc(Cl)cc2Cl)c1Cl`, the call was inactive.

On to `CCCCCCCC/C=C\CCCCCCCC(=O)NCCO`, for which the compound was called inactive.

On to `Ic1ccc(N2CCN(Cc3c[nH]c4ncccc34)CC2)cc1`, for which the compound was classed as inactive.

For the compound `N[C@@H](CC(=O)O)C(=O)O`, the outcome was inactive.

On to `CC(C)Cc1ccc([C@H](C)C(=O)O)cc1`, for which the outcome was inactive.

As to `CN=c1nc(-c2ccccc2)n(-c2ccccc2)s1`, the outcome was inactive.

For the compound `CN(C)C(N)=NCCC[C@H](N)C(=O)O`, the compound was called inactive.

On to `O=c1[nH]c2cc(Cl)c(Cl)cc2[nH]c1=O`, for which the outcome was inactive.

With `O=C1NC(O)=NC1(c1ccccc1)c1ccccc1`, the outcome was inactive.

Turning to `O=C(O)CCCC[C@@H]1CCSS1`, the outcome was inactive.

Take `COc1ccccc1CNCCCCCCNCCCCCCCCNCCCCCCNCc1ccccc1OC`: the compound was called inactive.

For `NCCCCCCCCCCN`, the compound was classed as inactive.
